From PubChem BioAssay (EPA / NIEHS) come the findings set out here.

Molecules are shown by their SMILES. Active and inactive are the calls of the source. Rule for the calls: active = hit-call score of the fitted dose curve at least 0.9, where 1 is the maximum; inactive = score below 0.9.

Common to all, as to settings: mRNA level, 48 h; actives raise or lower the signal
Read-out in test [1]: Glutathione S-Transferase (GSTA2), GSTA2 (gene 2939)
The test can be described thus: LTEA_HepaRG_GSTA2: Life Technologies and Expression Analysis (LTEA) Assay for Glutathione S-Transferase (GSTA2) using HepaRG (AID 2283497). Put shortly: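 Differentiated human HepaRG cells were exposed in duplicate for 48 h in serum-free induction medium, 8 points from 100 uM top in half-log steps, 0.5% DMSO. GSTA2 mRNA was measured by TaqMan qRT-PCR, normalized to ACTB, GAPDH and POLR2A; bidirectional fit versus DMSO.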

Read-out in test [2]: Glutamate-cysteine ligase catalytic (GCLC), GCLC (gene 2729)
In words: LTEA_HepaRG_GCLC: Life Technologies and Expression Analysis (LTEA) Assay for Glutamate-cysteine ligase catalytic (GCLC) using HepaRG (AID 2283498). The gist of the method:
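Differentiated HepaRG cells exposed 48 h in serum-free induction medium, eight-point half-log series topping at 100 uM in 0.5% DMSO, duplicates. GCLC mRNA by qRT-PCR normalized to ACTB, GAPDH and POLR2A, fitted bidirectionally versus DMSO.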

Read-out in test [3]: growth arrest and DNA damage 45 (GADD45G), GADD45G (gene 10912)
In words: LTEA_HepaRG_GADD45G: Life Technologies and Expression Analysis (LTEA) Assay for growth arrest and DNA damage 45 (GADD45G) using HepaRG (AID 2283499). Put shortly:
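Differentiated human HepaRG cells, 48 h post-plating, exposed 48 h in serum-free induction medium to 8 half-log concentrations (top 100 uM, 0.5% DMSO) in duplicate. GADD45G mRNA measured by Fluidigm TaqMan qRT-PCR, normalized to ACTB, GAPDH, POLR2A; bidirectional fit versus DMSO.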

Read-out in test [4]: Glutamate-cysteine ligase regulatory (GCLM), GCLM (gene 2730)
The test can be described thus: LTEA_HepaRG_GCLM: Life Technologies and Expression Analysis (LTEA) Assay for Glutamate-cysteine ligase regulatory (GCLM) using HepaRG (AID 2283500). The gist of the method:
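Differentiated HepaRG cells exposed 48 h in serum-free induction medium to eight half-log concentrations up to 100 uM (0.5% DMSO). GCLM mRNA by TaqMan qRT-PCR, normalized to ACTB, GAPDH and POLR2A; bidirectional fit versus DMSO.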

Read-out in test [5]: Glutathione S-transferase M3 (GSTM3), GSTM3 (gene 2947)
In words: LTEA_HepaRG_GSTM3: Life Technologies and Expression Analysis (LTEA) Assay for Glutathione S-transferase M3 (GSTM3) using HepaRG (AID 2283501). The gist of the method:
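Differentiated human HepaRG cells were exposed in duplicate for 48 h in serum-free induction medium, 8 points from 100 uM top in half-log steps, 0.5% DMSO. GSTM3 mRNA was measured by TaqMan qRT-PCR, normalized to ACTB, GAPDH and POLR2A; bidirectional fit versus DMSO.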

Read-out in test [6]: Heat shock 70 kDa protein 1 (HSPA1A), gene 3303
The test can be described thus: LTEA_HepaRG_HSPA1A: Life Technologies and Expression Analysis (LTEA) Assay for Heat shock 70 kDa protein 1 (HSPA1A) using HepaRG (AID 2283502). The gist of the method: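 Human HepaRG cells in serum-free induction medium were exposed in duplicate for 48 h to 8 half-log concentrations, highest 100 uM, in 0.5% DMSO. HSPA1A mRNA read by TaqMan qRT-PCR, normalized to ACTB, GAPDH, POLR2A, fitted bidirectionally against DMSO.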

Read-out in test [7]: 3-Hydroxy-3-Methylglutaryl-CoA Synthase 2 (HMGCS2), HMGCS2 (gene 3158)
In words: LTEA_HepaRG_HMGCS2: Life Technologies and Expression Analysis (LTEA) Assay for 3-Hydroxy-3-Methylglutaryl-CoA Synthase 2 (HMGCS2) using HepaRG (AID 2283504). Put shortly:
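Human HepaRG cells in serum-free induction medium were exposed in duplicate for 48 h to 8-point half-log series from 100 uM top in 0.5% DMSO. HMGCS2 mRNA measured by TaqMan qRT-PCR, normalised to ACTB, GAPDH, POLR2A; bidirectional fit versus DMSO.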

Read-out in a further test: HGF (gene 3082)
The test can be described thus: LTEA_HepaRG_HGF: Life Technologies and Expression Analysis (LTEA) Assay for Hepatocyte Growth Facto (HGF) using HepaRG (AID 2283505). The gist of the method:
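Differentiated HepaRG cells in serum-free induction medium exposed 48 h in duplicate, 8 half-log concentrations from 100 uM in 0.5% DMSO. HGF mRNA by qRT-PCR, normalised to ACTB, GAPDH, POLR2A; bidirectional fitting.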

Read-out in test [8]: Insulin Like Growth Factor 1 (IGF1), IGF1 (gene 3479)
In words: LTEA_HepaRG_IGF1: Life Technologies and Expression Analysis (LTEA) Assay for Insulin Like Growth Factor 1 (IGF1) using HepaRG (AID 2283506). Put shortly:
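Differentiated HepaRG cells in serum-free induction medium, exposed 48 h in duplicate to 8 half-log concentrations up to 100 uM in 0.5% DMSO. IGF1 mRNA by Fluidigm qRT-PCR, normalised to ACTB, GAPDH and POLR2A.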

Read-out in test [9]: Intercellular Adhesion Molecule 1 (ICAM1), ICAM1 (gene 3383)
The test can be described thus: LTEA_HepaRG_ICAM1: Life Technologies and Expression Analysis (LTEA) Assay for Intercellular Adhesion Molecule 1 (ICAM1) using HepaRG (AID 2283507). The gist of the method:
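Differentiated human HepaRG cells in serum-free induction medium exposed 48 h in duplicate to 8 half-log concentrations (top 100 uM, 0.5% DMSO). ICAM1 mRNA quantified by TaqMan qRT-PCR, normalized to ACTB, GAPDH and POLR2A; bidirectional fitting versus DMSO.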

Read-out in test [10]: Insulin-like growth factor-binding protein 1 (IGFBP1), IGFBP1 (gene 3484)
The test can be described thus: LTEA_HepaRG_IGFBP1: Life Technologies and Expression Analysis (LTEA) Assay for Insulin-like growth factor-binding protein 1 (IGFBP1) using HepaRG (AID 2283508). Put shortly:
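HepaRG cells, plated 48 h then switched to serum-free induction medium, exposed in duplicate for 48 h to 8-point half-log series from 100 uM in 0.5% DMSO. mRNA measured by qRT-PCR, normalized to ACTB/GAPDH/POLR2A; bidirectional fit versus DMSO.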

Read-out in test [11]: Interleukin 6 (IL6), IL6 (gene 3569)
The test can be described thus: LTEA_HepaRG_IL6: Life Technologies and Expression Analysis (LTEA) Assay for Interleukin 6 (IL6) using HepaRG (AID 2283509). The gist of the method:
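HepaRG cells exposed in duplicate for 48 h to eight half-log concentrations, top 100 uM, in 0.5% DMSO serum-free induction medium. mRNA measured by qRT-PCR, normalized to ACTB, GAPDH and POLR2A. Bidirectional fit versus DMSO.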

Read-out in test [12]: Interleukin 6 Receptor (IL6R), IL6R (gene 3570)
The test can be described thus: LTEA_HepaRG_IL6R: Life Technologies and Expression Analysis (LTEA) Assay for Interleukin 6 Receptor (IL6R) using HepaRG (AID 2283510).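 For AC50: TaqMan qRT-PCR signal normalized to ACTB GAPDH and POLR2A housekeeping genes.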 The gist of the method:
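Differentiated HepaRG cells, plated 48 h, then exposed in duplicate for 48 h in serum-free induction medium to 8 half-log concentrations (top 100 uM, 0.5% DMSO). IL6R mRNA measured by TaqMan qRT-PCR, normalized to ACTB/GAPDH/POLR2A; bidirectional fit vs DMSO.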

Read-out in test [13]: Potassium channel subfamily K member 1 (KCNK1), KCNK1 (gene 3775)
In words: LTEA_HepaRG_KCNK1: Life Technologies and Expression Analysis (LTEA) Assay for Potassium channel subfamily K member 1 (KCNK1) using HepaRG (AID 2283511). Put shortly:
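Differentiated HepaRG cells, 48 h exposure in serum-free induction medium with 0.5% DMSO; 8 concentrations, half-log from 100 uM, duplicate. KCNK1 mRNA by qRT-PCR, normalized to ACTB, GAPDH, POLR2A; bidirectional fit vs DMSO.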

Read-out in test [14]: Keratin 19 (KRT19), KRT19 (gene 3880)
In words: LTEA_HepaRG_KRT19: Life Technologies and Expression Analysis (LTEA) Assay for Keratin 19 (KRT19) using HepaRG (AID 2283512). Put shortly:
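Differentiated HepaRG cells in serum-free induction medium, exposed 48 h in duplicate to 8 half-log concentrations up to 100 uM in 0.5% DMSO. KRT19 mRNA by qRT-PCR, normalized to ACTB, GAPDH, POLR2A; bidirectional fit vs DMSO.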

Read-out in test [15]: JUN Transcription Factor, JUN (gene 3725)
In words: LTEA_HepaRG_JUN: Life Technologies and Expression Analysis (LTEA) Assay for JUN Transcription Factor using HepaRG (AID 2283513). The gist of the method:
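HepaRG cells, 48 h post-plating, exposed 48 h in serum-free induction medium to 8-point half-log series (top 100 uM, 0.5% DMSO), duplicate; mRNA by qRT-PCR (TaqMan, Fluidigm), normalized to ACTB/GAPDH/POLR2A; bidirectional fit vs DMSO.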

Read-out in test [16]: Lipase C (LIPC), LIPC (gene 3990)
The test can be described thus: LTEA_HepaRG_LIPC: Life Technologies and Expression Analysis (LTEA) Assay for Lipase C (LIPC) using HepaRG (AID 2283514). Put shortly: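 HepaRG cells, 48 h after plating, treated in duplicate for 48 h in serum-free induction medium over 8 half-log concentrations from 100 uM, 0.5% DMSO. LIPC mRNA by TaqMan qRT-PCR normalized to ACTB/GAPDH/POLR2A; bidirectional fit versus DMSO.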

Read-out in test [17]: Lipoprotein lipase (LPL), LPL (gene 4023)
The test can be described thus: LTEA_HepaRG_LPL: Life Technologies and Expression Analysis (LTEA) Assay for Lipoprotein lipase (LPL) using HepaRG (AID 2283515). Put shortly: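 Differentiated HepaRG cells, plated 48 h, then exposed 48 h in serum-free induction medium to 8 concentrations (top 100 uM, half-log steps) in 0.5% DMSO, duplicate. LPL mRNA measured by qRT-PCR, normalized to ACTB, GAPDH and POLR2A.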

Read-out in test [18]: MicroRNA 122 (MIR122), gene 406906
The test can be described thus: LTEA_HepaRG_MIR122: Life Technologies and Expression Analysis (LTEA) Assay for MicroRNA 122 (MIR122) using HepaRG (AID 2283516). Note: the transcript read is the microRNA miR-122. Put shortly:
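Differentiated human HepaRG cells in serum-free induction medium exposed 48 h to 8 half-log concentrations from 100 uM in 0.5% DMSO, duplicate. MIR122 quantified by Fluidigm TaqMan qRT-PCR, normalised to ACTB, GAPDH, POLR2A; fold change fitted bidirectionally versus DMSO.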

Read-out in test [19]: Hypoxia-inducible factor 1-alpha (Homo sapiens) (UniProt Q16665)
The test can be described thus: LTEA_HepaRG_HIF1A: Life Technologies and Expression Analysis (LTEA) Assay for Hypoxia-inducible factor 1 (HIF1A) Trancription factor using HepaRG (AID 2283503). The gist of the method: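 Differentiated HepaRG cells in serum-free induction medium exposed 48 h, in duplicate, to 8-point half-log series from 100 uM in 0.5% DMSO. HIF1A mRNA measured by TaqMan qRT-PCR, normalized to ACTB/GAPDH/POLR2A, fitted bidirectionally versus DMSO.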

Hypoxia-inducible factor 1-alpha (Homo sapiens), sequence (Q16665 whole entry, looked up): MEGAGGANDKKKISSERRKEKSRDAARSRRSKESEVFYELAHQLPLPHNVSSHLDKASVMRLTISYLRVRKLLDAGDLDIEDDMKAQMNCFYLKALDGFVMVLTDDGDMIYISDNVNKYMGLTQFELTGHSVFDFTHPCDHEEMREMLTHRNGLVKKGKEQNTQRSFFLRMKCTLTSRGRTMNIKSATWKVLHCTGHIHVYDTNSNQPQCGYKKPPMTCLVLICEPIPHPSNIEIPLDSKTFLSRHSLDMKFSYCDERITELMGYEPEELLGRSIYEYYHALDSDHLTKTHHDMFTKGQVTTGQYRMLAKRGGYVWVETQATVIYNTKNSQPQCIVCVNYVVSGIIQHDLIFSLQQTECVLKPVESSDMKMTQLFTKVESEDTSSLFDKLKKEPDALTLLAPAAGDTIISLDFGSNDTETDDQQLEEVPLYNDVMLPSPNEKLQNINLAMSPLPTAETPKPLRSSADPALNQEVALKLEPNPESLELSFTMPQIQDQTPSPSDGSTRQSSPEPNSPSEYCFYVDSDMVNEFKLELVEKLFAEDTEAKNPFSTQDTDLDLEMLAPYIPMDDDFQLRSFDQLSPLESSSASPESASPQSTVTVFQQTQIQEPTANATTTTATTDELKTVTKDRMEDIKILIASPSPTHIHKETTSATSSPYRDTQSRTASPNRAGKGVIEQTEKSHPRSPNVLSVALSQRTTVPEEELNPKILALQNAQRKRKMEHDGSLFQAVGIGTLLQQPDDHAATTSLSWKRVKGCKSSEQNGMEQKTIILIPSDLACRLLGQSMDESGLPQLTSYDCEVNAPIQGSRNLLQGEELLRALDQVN

A word on the AC50: it is the concentration giving half of the maximal activity seen. Regarding `Cc1cccc(Nc2cc(Cl)nc(SCC(=O)O)n2)c1C`, the molecule was classed as inactive in [1], in [2], in test [3], in [4], in test [5] and in test [6]. Further, the molecule was called inactive (with HGF (gene 3082); in test [8]; in [9]; in test [10]; in test [11]; in test [12]). The molecule was classed as inactive in test [13], in test [14], in [15], in [16], in test [17] and in [18]. Also, in test [7], the AC50 was 6990 nM (active).

Turning to `O=C(OCCCCCOC(=O)c1ccccc1)c1ccccc1`, the call in [1], in test [6], in [19], in test [7] and in [14] was inactive. In addition, the AC50 is 543 nM (active) in test [2]; 1570 nM (active) in test [4]; 1620 nM (active) in [5]; 2120 nM (active) with HGF (gene 3082); 1970 nM (active) in test [8]; 3240 nM (active) in test [9]. Also, the AC50 in test [10] is 1990 nM (active); in [11] it was 1020 nM (active); in test [12] it was 1910 nM (active); in test [13], 2570 nM (active); in test [15], 1290 nM (active); in [16], 2100 nM (active). Moreover, the AC50 in test [17] was 973 nM (active).

Regarding `CCCCCCCCCCO`, the result in test [1], in test [2], in test [3], in test [4], in test [5] and in test [6] was inactive. Moreover, the result (in [19]; in [7]; with HGF (gene 3082); in test [8]; in test [10]; in test [11]) was inactive. For the same molecule, the molecule was classed as inactive in test [12], in test [13], in [14], in [15], in test [16] and in test [17]. In test [18], the result was inactive.

As to `Cc1cccc(C)c1O`, the molecule was classed as inactive in [1], in test [2], in [4], in test [5], in [6] and in [19]. The molecule was called inactive (in test [7]; with HGF (gene 3082); in [8]; in test [9]; in test [10]; in [11]). Moreover, the call in test [12], in [13], in test [14], in test [15], in [16] and in [17] was inactive.
